Each structure is given as a SMILES string.

The assay in a line: resazurin metabolic signal in HepG2 cells – cell-based, resazurin fluorescence, 24 h, PK04 Diversity Set, profiling panel (AID 1172). Also: test concentration not given here. The settings on record: HepG2 viability, higher = more signal. For orientation: Alamar Blue is a resazurin reagent that responds to reducing activity.
Compound `CC(C)(C)N1CC=CC23O[C@@H]4/C=C\CCCOC(=O)C4[C@H]2C(=O)N(CCCCCO)[C@@H]3C1=O` (stereo partly specified) yielded a z-score of -0.144.
As to `COCCCNC(=O)[C@@]1(CCS(=O)(=O)c2ccccc2)COC(c2ccc(OCCCO)cc2)=N1`, the z-score was -0.721.
In the case of `O=C1NC(=O)C2C1C=CC(C(O)c1ccc(B(O)O)cc1)N2Nc1ccc(Cl)cc1Cl` (stereo unspecified), the z-score was -1.97.
In turn, `CCOc1cc(C(O)C2C=CC3C(=O)N(c4ccccc4)C(=O)C3N2Nc2ccccc2F)ccc1O` (stereo unspecified) displayed a z-score of -1.42.
`O=C1OCCC=C[C@H]2OC34C=CCN(c5ccc6ccccc6c5)C(=O)[C@H]3N(CCO)C(=O)[C@@H]4C12` (stereo partly specified) had a z-score of 0.523.
`CN(C)CCCNC(=O)[C@@]1(Cc2ccccc2I)c2ccccc2C(=O)N(C2CCCCC2)[C@H]1c1ccc(CO)cc1` registered a z-score of -6.39.
The compound `COc1ccc(C#Cc2ccc3c(c2)[C@]2(C(=O)N3)[C@H](C(=O)O)[C@H]3C(=O)O[C@H](c4ccccc4)[C@H](c4ccccc4)N3[C@@H]2c2ccccc2OCCO)cc1` returned a z-score of -0.638.
On to `COCCOC(=O)N1C(=O)[C@@]2(c3cc(C#CC4(O)CCCCCC4)ccc31)[C@H](c1ccc(O)cc1)N1[C@H](c3ccccc3)[C@H](c3ccccc3)OC(=O)[C@H]1[C@@H]2C(=O)N1CCCCCCC1`, for which the z-score came out at 0.0323.
For the compound `[N-]=[N+]=Nc1ccccc1[C@@H]1OC(c2ccc(OCCCO)cc2)=N[C@]1(Cc1ccccc1)C(=O)NCCN1CCOCC1`, the z-score was -0.158.
The same measure for `CCCCC(O)C1C=CC2C(=O)N(c3ccccc3)C(=O)C2N1Nc1ccccc1` (stereo unspecified): 0.281.
Take `CC=CC(O)C1C=CC2C(=O)NC(=O)C2N1Nc1ccc(Cl)cc1Cl` (stereo unspecified): the z-score is -1.2.
In the case of `COC(=O)[C@H](Cc1ccccc1)N1CC2=CCCC=C[C@@H]2[C@H]1[C@H](O)Cc1ccccc1` it was 0.272; in that of `Cc1ccc(S[C@]2(C(=O)NC(C)C)CC(=O)N(C3CCCCC3)[C@@H]2c2ccc(CO)cc2I)cc1`, 0.748; in that of `CCCNC(=O)[C@@]1(c2ccc([N+](=O)[O-])cc2)CC(=O)N(C(C)C)[C@@H]1c1ccc(CO)cc1`, 0.0889.
The same measure for `COC(=O)[C@@]1(Cc2ccc(OC)cc2)[C@H]2c3cc(C(=O)N(C)C)[nH]c3C[C@H]2CN1C(=O)c1ccccc1`: -0.576; for `O=C1N(CCS(=O)(=O)c2ccccc2)c2ccccc2C[C@]12N=C(c1ccc(OCCCO)cc1)O[C@@H]2c1ccccc1`: -0.285.
For the compound `CC1=C([C@H](O)CCc2ccccc2)[C@H](CO)n2c(=O)n(-c3ccccc3)c(=O)n2C1`, the z-score was 0.331.
The compound `O=C1O[C@H](Cc2ccccc2)[C@@H]2[C@H]3C=CCCC=C3CN2[C@H]1Cc1ccc(O)cc1` had a z-score of 1.28.
On to `CN(C)c1ccc(C(O)C2C=CC3C(=O)N(Cc4ccccc4)C(=O)C3N2n2cnnc2)cc1` (stereo unspecified), for which the z-score was -0.659.
The compound `COC(=O)[C@@]1(Cc2ccc(F)cc2)[C@H]2c3cc(C(=O)N(C)C)n(CCc4ccc(O)c(O)c4)c3C[C@H]2CN1C(=O)c1ccccc1` returned a z-score of 0.515.
Regarding `CCCC[C@H]1C[C@@H]1[C@@H]1N(C(C)=O)[C@H](c2cccc(OC)c2)CC12CC2`, the z-score worked out at 0.527.
`CC(=O)OCC1C2CC[C@H]3C(OCc4ccc(F)cc4C(F)(F)F)OC[C@]4(C)[C@H]3C2=C(CN4C(=O)OC(C)(C)C)[C@H](C)C1COC(C)=O` (stereo partly specified) yielded a z-score of -1.11.
`COc1ccccc1CN1C(=O)c2ccccc2[C@](Cc2ccccc2I)(C(=O)NCC(C)C)[C@@H]1c1ccc(CO)cc1` had a z-score of 0.52.
With `C[N+](C)(C)CCCC[C@@H]1NC(=O)[C@@H]2C[C@H](C(=O)NCc3ccc(F)cc3)[C@H](c3ccc(O)cc3)N2C1=O`, the z-score is -0.348.
The compound `CN1C(=O)C2C(C1=O)C1C=C(CCCO)C2C(C2CC2)N1Cc1cccc(OC(F)(F)F)c1` (stereo unspecified) had a z-score of -0.584.
`COC(=O)[C@@]1(Cc2ccccc2)[C@H]2c3cc(C(=O)N(C)C)n(Cc4ccc(S(C)(=O)=O)cc4)c3C[C@H]2CN1C(=O)c1ccccc1` yielded a z-score of -1.17.
Turning to `O=C1c2ccccc2[C@@]2(Cc3ccccc3N(Cc3ccccc3)C2=O)[C@H](c2ccc(CO)cc2)N1Cc1ccccc1Cl`, the z-score worked out at 0.645.
In turn, `O=C1C[C@@](C(=O)NCc2ccccc2)(c2ccc([N+](=O)[O-])cc2)[C@@H](c2ccc(CO)cc2)N1C1CCCCC1` yielded a z-score of -0.563.
On to `CC(C)c1nc2cc(Br)ccc2c(=O)o1`, for which the z-score is 0.693.
For the compound `CCOC(=O)C1=CCC(c2cc3ccccc3[nH]2)N(CCN2CC(C(=O)OCC)=CCC2c2cc3ccccc3[nH]2)C1` (stereo unspecified), the z-score was -0.474.
With `O=C(NC1CC1)[C@@H]1c2ccccc2C(=O)N(CC23CC4CC(CC(C4)C2)C3)[C@H]1c1ccc(CO)cc1`, the z-score worked out at 0.658.

(Values after PubChem BioAssay.)
